PubChem BioAssay AID488969 (Vanderbilt High Throughput Screening Facility, 2010)
Whole data set: some 110,000 compounds, median “z-score” near -0.1, cut for the highest 2% near 2. This excerpt belongs to a sample that is enriched for the highest values. Active and inactive are the calls of the source.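 The calls were made as follows: active = z-score in the third read window above 3 or below -3; inactive = the rest.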

Biological target: Metabotropic glutamate receptor 8 (Rattus norvegicus) (UniProt P70579)
Experiment: rat mGluR8 modulators via GIRK flux, primary screen, cell-based, thallium flux, HTS (AID 488969)
Conditions: HEK293 rat mGluR8, GIRK (G protein-gated inwardly rectifying potassium channel) thallium flux, FluoZin2; at 10 µM; stronger effect = higher value; submaximal glutamate (EC20) added with thallium

Chain of Metabotropic glutamate receptor 8 (Rattus norvegicus) (P70579 whole entry, looked up): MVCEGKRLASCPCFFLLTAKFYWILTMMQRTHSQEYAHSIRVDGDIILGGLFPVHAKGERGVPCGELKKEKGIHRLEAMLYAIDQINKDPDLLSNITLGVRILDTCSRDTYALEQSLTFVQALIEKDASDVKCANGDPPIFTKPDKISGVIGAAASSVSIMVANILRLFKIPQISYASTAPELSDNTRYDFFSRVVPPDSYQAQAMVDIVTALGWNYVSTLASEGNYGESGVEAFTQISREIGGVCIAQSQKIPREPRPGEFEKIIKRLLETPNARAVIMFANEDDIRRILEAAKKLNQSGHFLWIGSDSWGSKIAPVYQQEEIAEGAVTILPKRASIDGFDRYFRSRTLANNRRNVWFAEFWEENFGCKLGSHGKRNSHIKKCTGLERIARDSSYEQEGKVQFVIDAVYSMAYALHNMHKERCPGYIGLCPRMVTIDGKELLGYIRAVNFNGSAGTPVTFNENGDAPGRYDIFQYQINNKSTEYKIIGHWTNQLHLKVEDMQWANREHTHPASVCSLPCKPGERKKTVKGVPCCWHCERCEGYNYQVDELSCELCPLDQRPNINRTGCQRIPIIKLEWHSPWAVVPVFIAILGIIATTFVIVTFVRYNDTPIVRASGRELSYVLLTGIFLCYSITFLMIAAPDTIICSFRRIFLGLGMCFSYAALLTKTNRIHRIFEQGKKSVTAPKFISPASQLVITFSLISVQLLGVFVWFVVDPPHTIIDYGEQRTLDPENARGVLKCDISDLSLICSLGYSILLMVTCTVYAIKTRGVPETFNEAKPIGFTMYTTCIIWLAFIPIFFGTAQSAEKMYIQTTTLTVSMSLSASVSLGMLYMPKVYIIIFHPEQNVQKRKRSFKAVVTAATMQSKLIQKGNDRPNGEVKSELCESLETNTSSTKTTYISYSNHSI

Structure (SMILES)	z-score
COc1cc(OC)cc(C(=O)NC(=S)NCCc2ccccc2)c1	2.08
Cc1ccc(C(CCN)c2ccco2)cc1 (stereo not given)	0.345
CCSC1=N/C(=C\c2ccc(OC)cc2)C(=O)N1	-0.286
CCNC(=O)COc1ccc(Br)cc1Cl	0.307
O=C(NCCN1CCCCC1)c1ccco1	0.151
C=C(C)CNC(=S)Nc1cccc2cnccc12	3.1 (active)
CCN=C1SC(C(=O)Nc2cccc(C)c2)CC(=O)N1CC (stereo not given)	-0.145
CN(C)CC1CCCCC1C1(O)c2ccccc2CSc2sccc21 (stereo not given)	1.47
O=c1[nH]c2cccnc2n1Cc1ccccc1	-0.166
COc1ccc(C)cc1S(=O)(=O)Nc1cccc(Cl)c1Cl	3.68 (active)
COc1ccccc1/C=C/C=N/N1CCN(Cc2ccc(Cl)cc2)CC1	-0.494
COc1ccccc1N1CCN(Cc2cc(Br)c(O)c3ncccc23)CC1	3.32 (active)
CCOCCCNC(=O)C(NC(=O)CC1NC(=O)NC1=O)c1ccc(Cl)cc1 (stereo not given)	-0.134
Cc1cc(C)n(-c2nnc(C)n2NC(=O)c2cccc(Cl)c2)n1	0.0281
COc1cc2[nH]c(=S)n(Cc3ccco3)c(=O)c2cc1OC	-0.209
Cc1cc(C(=O)OCC(=O)Nc2ccc(F)cc2)c(C)o1	2.45
Cc1cc(C)c2c(c1)/C(=N/NS(=O)(=O)c1ccccc1)CCC2	-1.09
CC(C)c1nc(-c2ccccc2)c(-c2ccccc2)[nH]1	-0.0702
CCN1CCN(C(=O)c2ccc(Sc3ccccc3Cl)c([N+](=O)[O-])c2)CC1	0.195
CCCOC(=O)C1[C@H]2C(=O)N(C(C)c3ccc(OC)cc3)C[C@]23C=C[C@H]1O3 (stereo not given in full)	0.656
CC(c1ccc(Cl)cc1)n1c(-c2ccc3ccccc3n2)n[nH]c1=S (stereo not given)	7.23 (active)
CCOC(=O)CN1C(=O)C2(OCCCO2)c2ccccc21	-0.0349
COc1ccc(-c2nnnn2C)cc1S(=O)(=O)NCCc1ccccc1	1.29
COc1cc(N)ccc1NC(=O)c1cccs1	-0.15

Structure (SMILES)	z-score
COc1ccccc1NC(=O)C(=O)NNC(=O)c1ccco1	2.81
Cc1noc(/C=C/N(C)C)c1S(=O)(=O)N1CCCC(C(=O)NCc2ccc(F)cc2)C1 (stereo not given)	2.21
CCn1c(SCc2nc3ccccc3c(=O)[nH]2)nc2ccccc2c1=O	-0.672
O=C(Nc1ccc(Cl)cc1)Nc1cccnc1	0.471
COC(=O)C1=C(C)N(CC(C)C)C(=O)/C1=C\c1cccs1	-0.236
NC(=O)c1cccnc1Sc1ccc(Cl)cc1	-0.431
CN1C(=S)SC(/[N+]([O-])=C\c2cccs2)C1(C)C (stereo not given)	-0.0661
COc1ccccc1C(=O)NC(=S)Nc1ccc(NC(=O)c2cccs2)cc1	0.853
C=CCn1c(SCC(=O)Nc2ccc3c(c2)OCO3)nc2ccccc2c1=O	0.212
CCCCOC(=O)c1ccc(NC(=O)/C=C/c2cccs2)cc1	-0.063
O=C(NCc1nc2ccccc2[nH]1)c1cccc(S(=O)(=O)N2CCOCC2)c1	0.567
O=S(=O)(Nc1ccc(N2CCOCC2)cc1)c1ccc(Cl)s1	-0.104
Cc1cccc2cc(CN(Cc3cccs3)C(=S)NCC3CCCO3)c(=O)[nH]c12 (stereo not given)	-0.229
CC1CCCN(C(=O)CCCn2c(=S)[nH]c3ccccc3c2=O)C1 (stereo not given)	4.5 (active)
CCc1ccc(Nc2nnc(SCC(=O)N(C)CC(=O)Nc3ccccc3CC)s2)cc1	-0.439
CS(=O)(=O)c1ccc2nc(NC(=O)C3C4C=CC(C4)C3C(=O)O)sc2c1 (stereo not given)	4.92 (active)
COc1ccc(N2CCN(C(=O)CSc3nnc4c(C)cc5cc(C)ccc5n34)CC2)cc1	1.03
COc1ccccc1C(=O)NCC(=O)N/N=C/c1cc(Br)ccc1OC(=O)/C=C\c1ccco1	-0.122
NC(=S)N=Nc1c(O)n(Cc2ccc(Br)cc2)c2ccccc12	-0.0836
COCCN1C(=O)C(=O)/C(=C(/O)c2ccc(S(=O)(=O)N3CCOCC3)cc2)C1c1ccc(C(C)C)cc1 (stereo not given)	0.0253
COc1ccc(C(C)=O)cc1COC(=O)Cc1n[nH]c(=O)c2ccccc12	-0.504
Cc1cc(C)[n+](-c2ccc(F)cc2)c2[nH]c(=O)[nH]c(=O)c12	0.407
COC(=O)NC(=S)Nc1ccc(Oc2ccc(Cl)cc2Cl)c(Cl)c1	3.69 (active)
O=c1cc(-c2ccccc2)[nH][nH]1	0.252

Structure (SMILES)	z-score
CCOc1ccc2cc(S(=O)(=O)n3ccnc3C)ccc2c1	0.917
COc1ccc(C(=O)NN=C(Cc2ccccc2)Cc2ccccc2)cc1OC	-0.165
COC(=O)c1cc(=O)n(CCc2ccc(OC)c(OC)c2)c(=Nc2ccc(F)c(Cl)c2)s1	0.363
Cc1ccnc(NC(=O)CCC(=O)N(CC(=O)NC2CCCCC2)c2cccc(C)c2C)c1	-0.622
COc1ccc(CNCCC(c2ccc(F)cc2)c2ccc(OC)cc2)cc1 (stereo not given)	3.72 (active)
CCc1ccc(-c2nc(NC(=S)NC(=O)c3cccs3)sc2C)cc1	0.595
Cc1cc(NC(=O)c2ccc3c(c2)C(=O)N(C2CCCCC2)C3=O)no1	0.19
CCc1nc2ccccc2n1Cc1ccccc1OC	-0.822
Cc1ccc(-c2cc(C(=O)Nc3cc(C)on3)c3ccccc3n2)cc1	-0.321
CCNC(=S)Nc1ccc(Oc2ccccc2)cc1	0.818
Cn1ccnc1SCC(=O)Nc1ccc2nc(SCC(=O)NC3CC3)sc2c1	-0.00819
O=C(/C(=C/c1ccc(Cl)cc1)c1nc2ccccc2[nH]1)c1ccccc1	-0.287
O=C(COc1ccc([N+](=O)[O-])cc1)NCCC1=CCCCC1	-0.0621
NS(=O)(=O)c1ccc2nc(NC(=O)C3CCCO3)sc2c1 (stereo not given)	2.74
NC1=NC(=O)/C(=C\c2cccs2)S1	-0.0766
COc1ccc(OC)c(/C=N/NC(=O)CC2C(=O)NN=C2C)c1 (stereo not given)	-0.12
CCCCNc1ccc2nsnc2c1[N+](=O)[O-]	-0.137
CCOC(=O)c1[nH]c(C)c(C(=O)NC2CCCCCC2)c1C	0.781
CCOc1ccccc1N1CCN(Cc2cccc(OC)c2O)CC1	-0.0607
CCC(=O)Nc1ccc(C(=O)CSc2nnc(CNc3ccc(Cl)cc3)o2)cc1OC	-0.38
CCOC(=O)c1sc(NC(=O)COC(=O)c2ccco2)nc1C	0.0458
CC1CSc2ccccc2NC1=S (stereo not given)	3.72 (active)
